Assay outcomes: PubChem, National Center for Advancing Translational Sciences (NCATS)
pAkt inh: blocks phosphorylation of Akt | activity change, % for hits at 50 µM | Neuro2A IGF-stimulated pAkt S473 HTRF, 20 min; stronger effect = lower value | AID 651550 | actives 0.32% (n = 360,000); in the data active = activity change below about -80%; inconclusive = mostly about -51% to -80%; also: % is scaled to controls: 0 for no effect and ±100 for the full control effect
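Neuro2A cells (4,500/well, DMEM with 0.5% FBS) were treated with compound at a single 50 µM final concentration, stimulated with 6 nM IGF for 20 min at 37 °C, and lysed. Phospho-Akt Ser473 was read by HTRF as 665/615 ratio ×10^4.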
gsp agonist: activates gsp, the McCune-Albright syndrome mutation. actives 0.13% (n = 340,000). Potency, µM (series often up to 76.9 µM), inactives show at the highest dose activation (cAMP increase), usual class: activators. gsp mutant cells, cAMP HTRF, 30 min. AID 624287; active = well fitted activation curve with a large enough effect; inconclusive = small, poorly fitted or top-dose-only effect, or another doubt; inactive = no such curve, though single readings can be large or run the other way; cell line not stated here;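 also: phosphodiesterase inhibitor Ro 20-1724 added with compounds to block cAMP breakdown; potency is read from the fitted curve at half-maximal effect; nearly all actives have a fitted effect of over 60% in size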
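Cells in DMEM/10% FBS with G418 were pretreated with compounds in DMSO plus […] (300 uM stock) for 30 min at 37C. cAMP was measured by HTRF (cAMP-d2 plus anti-cAMP antibody-K) after 30 min at room temperature.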
gsp antagonist: gsp mutant antagonism; gsp-mutant cells, cAMP HTRF, 30 min; Potency, µM (series often up to 76.9 µM), inactives show at the top dose activity change, negative = inhibition, most hits filed as inhibitors; actives 0.4% (n = 340,000); AID 624288; calls by dose curve; cell line not stated here;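 also: intracellular cAMP measured with PDE inhibitor Ro 20-1724 present during compound exposure; potency is read from the fitted curve at half-maximal effect; % is scaled to controls: 0 for no effect and ±100 for the full control effect; nearly all actives have a fitted effect of over 65% in size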
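HTRF cAMP measurement after 30 min RT detection following 30 min, 37C compound treatment alongside […] (added as 300 uM solution) in G418-selected cells seeded at 2000/well and grown 16–24 h.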
RXFP1 ag: agonists of human relaxin receptor RXFP1. Q9HBX9. HEK293T-RXFP1 cAMP TR-FRET, 30 min; response scale: percent of porcine relaxin response, buffer zero. Potency, µM (doses to about 57.5 µM), inactives show at the top dose activation, hits mostly activators. actives 0.3% (n = 370,000). AID 2676; active = well fitted activation curve with a large enough effect; inconclusive = small, poorly fitted or top-dose-only effect; also: potency is read from the fitted curve at half-maximal effect; % is scaled to controls: 0 for no effect and ±100 for the full control effect; nearly all actives have a fitted effect of over 60% in size
Target sequence (Q9HBX9 whole entry, looked up): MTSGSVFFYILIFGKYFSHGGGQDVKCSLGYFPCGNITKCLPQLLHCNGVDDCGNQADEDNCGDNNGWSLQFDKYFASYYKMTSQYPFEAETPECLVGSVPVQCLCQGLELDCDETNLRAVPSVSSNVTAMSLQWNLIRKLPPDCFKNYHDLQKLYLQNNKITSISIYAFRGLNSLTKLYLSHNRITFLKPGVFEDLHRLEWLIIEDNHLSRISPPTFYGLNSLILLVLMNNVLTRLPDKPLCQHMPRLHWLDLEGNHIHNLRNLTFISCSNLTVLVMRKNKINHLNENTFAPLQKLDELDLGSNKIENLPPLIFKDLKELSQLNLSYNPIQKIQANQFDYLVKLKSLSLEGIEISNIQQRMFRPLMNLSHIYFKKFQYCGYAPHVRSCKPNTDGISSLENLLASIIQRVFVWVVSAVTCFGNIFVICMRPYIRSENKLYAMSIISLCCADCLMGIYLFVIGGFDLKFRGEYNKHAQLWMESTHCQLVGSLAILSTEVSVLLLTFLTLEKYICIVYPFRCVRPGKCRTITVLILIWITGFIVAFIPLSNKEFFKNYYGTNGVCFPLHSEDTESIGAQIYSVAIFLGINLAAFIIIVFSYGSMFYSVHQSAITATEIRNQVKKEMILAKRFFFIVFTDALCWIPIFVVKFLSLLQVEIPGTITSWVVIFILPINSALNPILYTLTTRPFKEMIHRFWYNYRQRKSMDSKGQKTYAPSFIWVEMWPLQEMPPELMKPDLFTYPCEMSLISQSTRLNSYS
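cAMP rise read by TR-FRET after 30 min, 37C compound exposure (up to 58 uM) in RXFP1-transfected HEK293 cells with Ro 20174 present. EC50 from Hill-equation fits, with 29 nM porcine relaxin as 100% and buffer as basal.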
RXFP1 antag: blocks the human relaxin receptor RXFP1 | HEK293-RXFP1, relaxin-stimulated cAMP HTRF, 30 min; stronger effect = lower value | AID 1259400 | actives 0.59% (n = 350,000) | activity change, negative = inhibition, % at 57.5 µM | Q9HBX9;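 active = activity change of -60% or lower, but not beyond a set lower limit; inconclusive = change between -60% and -40%, or beyond the set limit; inactive = change above -40%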; also: % is scaled to controls: 0 for no effect and ±100 for the full control effect
* = called active by the depositor; i = inactive; u = inconclusive; x = no result given; [ ] = dose if it differs, or a comment. Rows were chosen to be rich in hits. Some 1.2% of all compounds tested hit in one or more screens of this group.

SMILES	pAkt inh	gsp agonist	gsp antagonist	RXFP1 ag	RXFP1 antag
Cc1cccc(C(=O)Nc2nnc(S(=O)(=O)N(C)Cc3ccc(Cl)cc3)s2)c1	x	x	x	13%	-8
Cc1nc(SCc2cccc(Oc3ccccc3)c2)n[nH]1	-112%*	3%	-10%	0%	8
CCN(CC)c1ccc(CN(C(=O)Cc2coc3ccc(C)cc23)C2CCS(=O)(=O)C2)cc1 (stereo unspecified)	x	x	x	0%	-25
Cc1c(CC(=O)O)c(=O)oc2cc(OCc3nn[nH]n3)ccc12	-98%*	24%	6%	4%	1
O=C(O)c1ccccc1NN=Cc1ccccc1	i	28%	25µM*	x	u
CC(=O)OCC(=O)C1CCC2C3CC=C4CC(O)CCC4(C)C3CCC12C (stereo unspecified)	i	x	0%	0%	x
CCc1c(C)sc2c1CCN(C(=O)Nc1ccc(F)c(Cl)c1)C2c1ccc(F)cc1 (stereo unspecified)	x	x	x	0%	-19
O=[N+]([O-])c1cc([N+](=O)[O-])c2oc(-c3ccccc3)c(Br)c2c1O	i	17%	-27%	1%	-113*
Oc1cccc(-c2c3nc(c(-c4cccc(O)c4)c4ccc([nH]4)c(-c4cccc(O)c4)c4nc(c(-c5cccc(O)c5)c5ccc2[nH]5)CC4)C=C3)c1	x	x	x	x	-100*
Cc1sc2ncn(CC(=O)N3CCN(c4ccccc4)CC3)c(=O)c2c1S(=O)(=O)N1CCN(c2ncccn2)CC1	x	x	x	1%	x
Cc1cccc(-c2nc3c(c(SCC(=O)N4CCOCC4)n2)Cc2c(CO)cnc(C)c2O3)c1	i	0%	40µM*	3%	-16
O=C(NCc1ccccn1)C1CC(c2ccc(Cl)c(Cl)c2)=NO1 (stereo unspecified)	i	13%	u	2%	3
O=C(c1ccccc1)C(CCC(CN1CCOCC1)C(=O)c1ccccc1)CN1CCOCC1 (stereo unspecified)	i	13%	12%[15.4 µM]	1%	-68*
CCCC(=O)NC(c1cccs1)c1cc([N+](=O)[O-])c2cccnc2c1O (stereo unspecified)	i	21%[15.4 µM]	-24%	0%	-66*
Nc1nc2ccc([N+](=O)[O-])cc2s1	x	x	x	x	-18
COc1ccc(-c2noc(-c3ccc(NCc4ccco4)c([N+](=O)[O-])c3)n2)cc1	x	x	x	-1%	x
CCOC(=O)c1sc(NC(=O)c2ccc(Br)o2)cc1C	i	7%	-10%	-1%	-63*
CCOc1ccc(NC(=O)CN2CCCC2c2cccs2)cc1S(=O)(=O)N1CCCC1 (stereo unspecified)	i	u	u	0%	-6
CC(C)n1nnnc1SCC(=O)c1ccc2c(c1)OCCO2	i	16%	-3%	0%	-8
CC(NC(=O)/C(C#N)=C/c1ccc([N+](=O)[O-])o1)c1ccccc1 (stereo unspecified)	i	-1%	-25%	0%	-75*
COc1cc(/C=N/NC(=O)Cn2cnc3ccccc3c2=O)ccc1O	i	1%[15.4 µM]	3%	14%	-9
C[n+]1c2n(c3ccccc31)N=C(c1cc(C(C)(C)C)c(O)c(C(C)(C)C)c1)CS2	i	19%	-3%	0%	-85*
Cn1ccnc1SCC(=O)Nc1cccc2ccccc12	i	21%	1%	2%	8
CCOCCn1ccc2c(OCC(=O)Nc3ccc(OC)c(OC)c3)cccc2c1=O	i	-23%[15.4 µM]	35µM*	0%	-9
O=C(Cc1ccc(S(=O)(=O)N2CCOCC2)s1)Nc1nc2c(s1)CCCC2	i	-38%	7.9µM*	0%	-31
SMILES	pAkt inh	gsp agonist	gsp antagonist	RXFP1 ag	RXFP1 antag
COc1ccc(CNC(=O)C(C#N)c2nc3ccccc3nc2N2CCN(C)CC2)cc1 (stereo unspecified)	i	5%	24%	1%	0
COc1ccc(CN(Cc2ccco2)c2cnc(S(C)(=O)=O)nc2C(=O)Nc2ccc(F)cc2)cc1	x	x	x	-1%	-15
O=C1Nc2ccc(Br)cc2/C1=C/C(=O)c1ccc2c(c1)OCO2	i	15%	3%	4%	-84*
O=S(=O)(Nc1cccc(-c2ccc(N3CCCCCC3)nn2)c1)c1cccc(F)c1	x	6%	u	2%	11
O=C(CSc1nnc(CNC(=O)c2c(F)cccc2Cl)o1)NCc1ccc2c(c1)OCO2	-107%*	-11%	6%	0%	2
O=C(CS(=O)(=O)c1ccc(F)cc1)Nc1nnc(-c2cccs2)o1	i	-10%[15.4 µM]	2%	0%	-5
COC(=O)c1ccccc1NC(=O)CSc1nccn1C	-99%*	u	9%	0%	-5
O=C(CCCl)NCc1ccccc1	x	x	x	x	21
CCOc1ccc(NC(=O)c2csc3c2CCCC3)cc1	i	-30%	-12%	2%	x
Cc1nn(-c2nc(-c3ccco3)cc(C(F)(F)F)n2)c(C)c1Cl	-116%*	-37%	12%	1%	-3
Cc1cccc(NC(=S)N/N=C2/CCCCc3ccccc32)c1	i	-6%	-4%	0%	3
CC(C)Cc1nn2c(=O)cc(COC(=O)c3ccc(NC(=O)CCc4ccccc4)cc3)nc2s1	x	x	x	u	4
COc1cccc(N2CCN(c3cnc4ccccc4n3)CC2)c1	i	15%[15.4 µM]	45µM*	-2%	-20
Clc1ccc(-c2csc(=Nc3ccccc3)n2Cc2ccc3c(c2)OCO3)cc1	x	x	x	0%	x
Oc1ccc(COCc2ccc(F)cc2)c2cccnc12	x	x	x	1%	x
COc1ccc(CCNc2nc(C)nc3c2oc2ccccc23)cc1OC	i	12%	40µM*	1%	u
S=c1[nH]nc(-c2ccncc2)n1/N=C/c1cn(-c2ccccc2)nc1-c1ccccc1	i	u	-3%	3%	-36
Cc1ccc(C(C)C)c(OCC(=O)N2CCC(c3nc4ccccc4o3)CC2)c1	x	x	x	2%	-98*
COc1ccc(-c2nnc(SCc3ccccn3)n2C)cc1	-107%*	-5%	32%	0%	-4
N#C/C(=C(/O)c1cc2ccccc2o1)c1nc2ccccc2s1	i	-52%	-21%	0%	0
O=C(Cc1ccccc1)Nc1nc(-c2cccc([N+](=O)[O-])c2)cs1	i	-31%	10%	2%	-10
Cn1c(=O)cc(SCC(=O)NCCCN2CCOCC2)c2ccccc21	i	22µM*	-2%	12%	-1
Cc1sc2ncnc(N3CCC(C(=O)N(C)CC(=O)Nc4ccccc4Br)CC3)c2c1C	i	-107%	35µM*	6%	-37
Fc1ccc(-c2nc(Nc3ccc(F)c(Cl)c3)nc3c2COc2ccccc2-3)cc1	x	x	x	-3%	7
O=C(COC(=O)c1ccccc1NC(=O)c1ccco1)Nc1ccc2c(c1)OCO2	-102%*	1%	-8%	2%	1
Fc1ccccc1-c1nc2ccccc2[nH]1	i	13%	-7%	-1%	9
COc1ccc(S(=O)(=O)N2CCOCC2)cc1NC(=O)CSc1ccccc1	i	3%	-7%	-3%	-8
